Only some compounds are listed: those with a hit (about 11% of all), similar ones and a draw of the others.
L3MBTL1 inh: blocks human L3MBTL1; AlphaScreen L3MBTL1–H3K9me1 peptide binding; Potency, µM (top dose mostly 57.1 µM), for inactives: at the top dose activity, negative = inhibition, hits mostly inhibitors; 0.66% of 230,000 active; also: % is scaled to controls: 0 for no effect and ±100 for the full control effect; nearly all actives have a fitted effect of over 60% in size
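First, the protein-peptide complex forms for 30 min at room temperature (L3MBTL1 50 nM, biotinylated H3K9me1 peptide 75 nM). Next, compounds are pin-transferred and incubated 30 min. Finally, AlphaScreen beads are added and read after 30 min.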
JMJD2A Tudor inh: inhibitors of human JMJD2A Tudor domain | AlphaScreen JMJD2A-Tudor / H3K4me3 peptide binding | Potency, µM (top dose mostly 114 µM), for the others: at the top dose activity change, negative = inhibition, actives largely listed as inhibitors | 4.4% of 390,000 active | AID 504339; also: % is scaled to controls: 0 for no effect and ±100 for the full control effect; nearly all actives have a fitted effect of over 50% in size
Target sequence (O75164 whole entry, looked up, the tested form may be a part): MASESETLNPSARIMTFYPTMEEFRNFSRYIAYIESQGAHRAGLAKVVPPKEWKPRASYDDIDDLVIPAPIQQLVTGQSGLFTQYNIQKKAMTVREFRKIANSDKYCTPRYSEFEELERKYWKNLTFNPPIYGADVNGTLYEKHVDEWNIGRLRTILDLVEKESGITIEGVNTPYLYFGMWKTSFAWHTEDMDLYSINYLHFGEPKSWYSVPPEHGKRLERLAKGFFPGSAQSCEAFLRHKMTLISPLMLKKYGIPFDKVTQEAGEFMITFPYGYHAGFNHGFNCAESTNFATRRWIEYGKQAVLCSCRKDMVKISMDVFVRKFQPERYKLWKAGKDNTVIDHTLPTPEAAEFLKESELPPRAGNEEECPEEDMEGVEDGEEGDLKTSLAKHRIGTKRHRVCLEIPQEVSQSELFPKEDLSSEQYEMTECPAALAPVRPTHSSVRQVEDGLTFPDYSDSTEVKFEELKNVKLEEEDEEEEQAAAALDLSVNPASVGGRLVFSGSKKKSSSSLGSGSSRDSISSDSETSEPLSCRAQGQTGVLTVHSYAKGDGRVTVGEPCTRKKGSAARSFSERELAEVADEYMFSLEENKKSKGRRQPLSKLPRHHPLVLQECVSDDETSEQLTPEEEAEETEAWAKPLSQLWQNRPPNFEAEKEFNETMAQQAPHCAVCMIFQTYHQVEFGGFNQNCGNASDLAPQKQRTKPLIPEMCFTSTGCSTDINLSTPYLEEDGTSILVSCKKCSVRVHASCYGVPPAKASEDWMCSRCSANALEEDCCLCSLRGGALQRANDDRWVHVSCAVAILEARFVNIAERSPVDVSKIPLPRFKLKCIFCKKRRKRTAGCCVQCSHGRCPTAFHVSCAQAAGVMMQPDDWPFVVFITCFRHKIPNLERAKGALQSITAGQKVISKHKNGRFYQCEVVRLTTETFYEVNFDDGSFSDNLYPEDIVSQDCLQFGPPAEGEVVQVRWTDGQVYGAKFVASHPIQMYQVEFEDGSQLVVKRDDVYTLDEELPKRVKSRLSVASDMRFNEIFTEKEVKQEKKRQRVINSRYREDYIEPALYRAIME
BAZ2B inh: blocks human BAZ2B | Q9UIF8 | AlphaScreen BAZ2B-H3K14Ac peptide displacement | Potency, µM (doses to about 114 µM), without a hit: at the highest dose activity change, negative = inhibition, hits mostly inhibitors | 4.4% of 360,000 active; also: % is scaled to controls: 0 for no effect and ±100 for the full control effect; nearly all actives have a fitted effect of over 60% in size
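BAZ2B 50 nM plus b-H3(5-23)K14Ac 50 nM, PBS pH 7.4/0.01% Tween-20, 30 min RT; compound added (max 110 uM), 30 min RT; streptavidin donor/Ni-chelate acceptor beads 10 ug/mL final, 20 min dark; AlphaScreen read.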
G9a block: blocks human histone lysine methyltransferase G9a | Q96KQ7 | G9a H3K9 monomethylation, AlphaScreen, 2 h | Potency, µM (doses to about 102 µM), without a hit: at the highest dose activity, negative = inhibition, usual class: inhibitors | 8.8% of 350,000 active; also: % is scaled to controls: 0 for no effect and ±100 for the full control effect; nearly all actives have a fitted effect of over 75% in size
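Readings reflect AlphaScreen signal from monomethyl-H3K9 antibody detection. HMT at 20 nM; substrate b-H3K9 500 nM; cofactor SAM 20 uM; 2 h RT reaction; compounds tested as titrations in qHTS with 15 min preincubation.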
HP1b chromo inh: inhibitors of HP1-beta chromodomain binding to methylated histone tails. P83916. AlphaScreen HP1-beta / biotin-H3K9me3 peptide binding. Potency, µM (titrated, usually from 114 µM), inactives show at the highest dose activity change, negative = inhibition, actives largely listed as inhibitors. 0.56% of 390,000 active. AID 540317; also: nearly all actives have a fitted effect of over 70% in size
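HP1-beta protein (50 nM final) preincubated 30 min at room temperature with biotinylated H3(1-18)K9me3 peptide (50 nM) in PBS pH 7.4, 0.01% Tween-20, then compound added for 30 min. AlphaScreen streptavidin donor/nickel chelate acceptor beads (10 ug/mL final), 30 min dark, luminescence read.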
Starred values were filed as active, the others as inactive; ? = inconclusive; . = no result given; [ ] = dose if it differs, or a comment. Calls follow the shape of the dose curve; as a rule, active = well fitted inhibition curve with a large enough effect; inconclusive = small, poorly fitted or top-dose-only effect; inactive = no such curve, though single readings can be large or run the other way. Potency is read from the fitted curve at half-maximal effect.

SMILES	L3MBTL1 inh	JMJD2A Tudor inh	BAZ2B inh	G9a block	HP1b chromo inh
O=C(Nc1ccccc1F)C(Cc1ccccc1)N1Cc2ccccc2C1=O (centres undefined)	.	-8%	1%	-15%[59 µM]	25%
COc1cccc(CN2CCc3nc(Nc4ccc5c(c4)OCCO5)ncc3C2)c1OC	.	56µM*	35µM*	?	?
CN(C)CCOc1ccc2ccccc2c1	-7%	10µM*	45µM*	11µM*	?
Cc1ccc2c(c1)cc(C(=O)NCc1ccc(F)cc1)n2C	.	2%	-1%	5%[59 µM]	45%
CN1CCN(C(=O)CCN2C(=O)/C(=C\c3ccc(Cl)cc3Cl)SC2=S)CC1	-8%	16µM*	?	.	?
Cc1ccc(OCCCCn2ccnc2)c(Cl)c1	.	?	-38%	-16%[59 µM]	-1%
C=CCn1cnc2c(sc3nc(C)cc(C)c32)c1=O	0%	-17%	-1%	-9%	42%
Fc1ccc2c(c1)C(c1ccc(N3CCOCC3)cc1)=NNC(c1cccs1)=N2	-28%	25µM*	35µM*	20µM*	-37%
CCSc1nnc2c(n1)OC1(CCCC1)Nc1ccccc1-2	-4%	-19%	5%	35µM*	40%
COCc1cc(N2CCCCC2)nc(-c2ccccc2)n1	7%	20µM*	50%	83%	18%
COc1cccc(C2=CC(c3ccc(C)cc3)n3ncnc3N2)c1 (centres undefined)	8%	.	10%	40µM*	.
O=[N+]([O-])c1ccc(Cl)c(/C=N/N2CCN(C3c4ccccc4-c4ccccc43)CC2)c1	0%	?	-35%	27%[0.501 µM]	-12%
Cc1cccc(-n2c3nc(=O)[nH]c(=O)c-3cc3cc([N+](=O)[O-])ccc32)c1	4%	-29%	1%	50µM*	5%
CCOC(=O)c1[nH]c(C)c(CCC(=O)Nc2ccccc2C(=O)OC)c1C	.	-25%	3%	-3%[59 µM]	9%[57 µM]
Cc1cccc(N2CC(C(=O)Nc3nnc(SCc4cccnc4)s3)CC2=O)c1 (centres undefined)	.	?	-24%	45µM*	7%
CC(=O)c1cccc(NS(=O)(=O)c2cc(-c3onc(C)c3C)ccc2C)c1	.	0%	2%	5%[59 µM]	34%
Cc1ccc(NS(=O)(=O)c2cccc3nsnc23)cc1[N+](=O)[O-]	.	-21%	-29%	40µM*	9%
Cc1ccc(Cl)cc1NC(=O)Cn1cc(S(=O)(=O)Cc2ccccc2Cl)c2ccccc21	.	-15%	-11%	4%[59 µM]	15%
COc1ccc(/C=N\NC(=O)c2ccc([N+](=O)[O-])cc2)cc1COc1c(F)c(F)cc(F)c1F	.	-24%	-2%	63µM*	2%
Cc1cccc(NC(=S)NNC(=S)NCc2ccccc2)c1	.	?	-2%	0.71µM*	-25%
COc1ccc(C2CC(=O)N3CN(C4CCCCC4)CSC3=C2C#N)c(OC)c1 (centres undefined)	.	3.5µM*	.	2.5µM*	?
C#CCOCCOCCOCCNc1nc(N2CCOCC2)nc(N2CCN(C(=O)[C@H](CCCCN)n3cc([C@@H](N)C(C)CC)nn3)CC2)n1 (some centres undefined)	1%	-11%	-37%	?	36%
CC1(C)CN(c2ccccc2)N(Cc2ccc(F)cc2)C1=O	13%	1%	16%	-15%[0.0925 µM]	30%
CCCCNC(=O)C(CC)Sc1nc2ccccc2c(=O)n1Cc1ccco1 (centres undefined)	.	-17%	1%	0%[59 µM]	41%
COc1ccc(C(=O)NCc2ccc3c(c2)CCN3C(=O)c2ccc(C)cc2)cc1	.	?	1%	-3%[59 µM]	27%
SMILES	L3MBTL1 inh	JMJD2A Tudor inh	BAZ2B inh	G9a block	HP1b chromo inh
CC(=O)Nc1ccc(S(=O)(=O)N/N=C/c2ccc(C)o2)cc1	.	-24%	?	45µM*	1%
Cc1ccc(/C=C/c2onc(C)c2S(=O)(=O)N2CCC(C(=O)NCc3ccc(C)o3)CC2)cc1	.	-26%	-17%	1%[59 µM]	4%[57 µM]
COCCN1C(=O)Cc2c1nc(N)c1c(N)nc(N3CCN(c4ccc(F)cc4)CC3)c(C#N)c21	-23%	-32%	-34%	35µM*	5%
CC(C(=O)Nc1ccc2c(c1)OCO2)N1CCN(C)CC1 (centres undefined)	3%	0.79µM*	45µM*	14µM*	22µM*
Cc1ccc(CNC(=O)CCC(=O)N2CC3CCCN3c3ccccc32)cc1 (centres undefined)	.	?	?	-29%[59 µM]	6%
Cn1nnnc1SCCCNCc1cc(Br)ccc1OCc1ccccc1F	.	-25%	-10%	-29%[59 µM]	5%
Cc1cccc(C)c1NC(=O)CC(NCc1ccco1)C(=O)O (centres undefined)	-5%	20µM*	-34%	-40%[12.7 µM]	13%

Source: PubChem
